Results filed as inconclusive are left out. Calls of active or inactive are those of the source.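 The calls were made as follows, unless noted: active = inhibition above the screen-wide mean plus 3 SD, about 51%; inactive = the rest.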
How the values were obtained:
[1] = yeast TOR pathway RPL19A-GFP modulators, primary screen, cell-based, S. cerevisiae, multiplex flow cytometry (AID 1862; in the data active = percent of DMSO control GFP below about 86%;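 also: lower values mimic rapamycin by blocking the RPL19A rise seen in DMSO cells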); settings: S. cerevisiae RPL19A-GFP strain, flow cytometry fluorescence, 3 h; at 10 µM; stronger effect = lower value
[2] = modulators of MEP2-GFP levels in yeast, primary screen, S. cerevisiae, multiplex flow cytometry (AID 1867;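 active = GFP response, as percent of the DMSO control, above the screen-wide mean plus 3 SD, about 139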;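 also: median GFP channel fluorescence of barcode-gated MEP2-GFP cells measured by flow cytometry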); settings: S. cerevisiae MEP2-GFP strain, 3 h, at 10 µM, stronger effect = higher value, 100% means same as DMSO wells
[3] = modulators of CIT2-GFP expression in yeast, primary screen, S. cerevisiae, GFP fusion, multiplex flow cytometry (AID 1870;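 active = percent response above a set limit, the screen-wide mean plus 3 SD, cut at about 130% in these data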;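 also: barcoded CIT2-GFP strain pooled with four other GFP strains with rapamycin as positive control; median GFP fluorescence per well over plate mean of DMSO wells so 100% = DMSO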); settings: 3 h, at 10 µM, stronger effect = higher value
[4] = modulators of LAP4-GFP expression in yeast, primary screen, S. cerevisiae, multiplex flow cytometry (AID 1873;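 active = GFP signal, as percent of the solvent control, above the screen mean plus 3 SD, about 149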); settings: 3 h, at 10 µM, stronger effect = higher value
[5] = modulators of AGP1-GFP expression in yeast TOR pathway, primary screen, cell-based, multiplex flow cytometry, S. cerevisiae (AID 1887;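 active = GFP signal above the screen-wide mean plus 3 SD, that is over about 124.5% of the solvent control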;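 also: AGP1-GFP fusion strain of S. cerevisiae within a five-strain barcoded multiplex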); settings: 3 h, at 10 µM, stronger effect = higher value
[6] = inhibitors of CD8+ T cell-vesicle binding, pilot screen, LFA-1/ICAM-1 modulator project, MLPCN validation set, flow cytometry (AID 2523;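 active = response below a set limit, under 55% cells CD8-positive and vesicle-bound, and CD8 cells' 90th-percentile brightness under 279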;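 as to vesicle binding response: mean PE anti-B7-1 fluorescence of CD8+ cells relative to row control; 100% = QL9-loaded vesicles with DMSO vehicle in the same plate row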); settings: 2C mouse CD8+ T cells, at 7 µM, stronger effect = lower value; double positive events: measured here: CD8+/vesicle+ event percentage
[7] = molecular target: Integrin beta-1 (Homo sapiens) + Integrin alpha-4 (Homo sapiens) (UniProt P13612+P05556); assay: inhibition of HUTS-21 binding to VLA-4, pilot screen, VLA-4 allosteric modulator project, U937 cells, HUTS-21 mAb, flow cytometry, validation set (AID 2674;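 active = inhibition above 50%, about 3 SD of the validation set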;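 also: antibody binding induced by the VLA-4 ligand LDV present at three times its Kd; 0% = LDV ligand with antibody and no compound and 100% = antibody without LDV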); settings: HUTS-21 LIBS mAb binding, at 6.7 µM, stronger effect = higher value, binding induced by LDV ligand
Integrin beta-1 (Homo sapiens) + Integrin alpha-4 (Homo sapiens), sequence (P05556 whole entry, looked up): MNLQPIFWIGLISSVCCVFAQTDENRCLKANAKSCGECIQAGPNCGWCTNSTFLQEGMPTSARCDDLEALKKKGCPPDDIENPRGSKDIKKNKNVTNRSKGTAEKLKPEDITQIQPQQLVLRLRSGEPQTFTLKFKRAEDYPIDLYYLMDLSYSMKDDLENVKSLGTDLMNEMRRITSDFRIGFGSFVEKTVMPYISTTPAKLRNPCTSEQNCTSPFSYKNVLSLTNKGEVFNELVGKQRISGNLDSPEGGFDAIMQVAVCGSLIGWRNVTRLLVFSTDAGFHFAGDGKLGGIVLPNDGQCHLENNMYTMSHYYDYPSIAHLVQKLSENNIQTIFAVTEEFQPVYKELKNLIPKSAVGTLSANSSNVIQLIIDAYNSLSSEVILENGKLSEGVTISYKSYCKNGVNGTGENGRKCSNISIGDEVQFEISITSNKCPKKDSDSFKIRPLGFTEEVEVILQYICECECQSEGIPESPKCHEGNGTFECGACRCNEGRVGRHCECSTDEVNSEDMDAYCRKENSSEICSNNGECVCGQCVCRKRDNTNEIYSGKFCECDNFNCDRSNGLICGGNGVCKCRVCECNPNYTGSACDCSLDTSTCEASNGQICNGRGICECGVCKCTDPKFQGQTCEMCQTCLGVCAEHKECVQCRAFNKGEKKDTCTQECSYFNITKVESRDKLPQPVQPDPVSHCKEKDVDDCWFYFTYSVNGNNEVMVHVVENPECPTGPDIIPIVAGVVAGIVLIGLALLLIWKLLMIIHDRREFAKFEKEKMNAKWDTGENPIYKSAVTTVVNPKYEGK
Integrin beta-1 (Homo sapiens) + Integrin alpha-4 (Homo sapiens), sequence (P13612 whole entry, looked up): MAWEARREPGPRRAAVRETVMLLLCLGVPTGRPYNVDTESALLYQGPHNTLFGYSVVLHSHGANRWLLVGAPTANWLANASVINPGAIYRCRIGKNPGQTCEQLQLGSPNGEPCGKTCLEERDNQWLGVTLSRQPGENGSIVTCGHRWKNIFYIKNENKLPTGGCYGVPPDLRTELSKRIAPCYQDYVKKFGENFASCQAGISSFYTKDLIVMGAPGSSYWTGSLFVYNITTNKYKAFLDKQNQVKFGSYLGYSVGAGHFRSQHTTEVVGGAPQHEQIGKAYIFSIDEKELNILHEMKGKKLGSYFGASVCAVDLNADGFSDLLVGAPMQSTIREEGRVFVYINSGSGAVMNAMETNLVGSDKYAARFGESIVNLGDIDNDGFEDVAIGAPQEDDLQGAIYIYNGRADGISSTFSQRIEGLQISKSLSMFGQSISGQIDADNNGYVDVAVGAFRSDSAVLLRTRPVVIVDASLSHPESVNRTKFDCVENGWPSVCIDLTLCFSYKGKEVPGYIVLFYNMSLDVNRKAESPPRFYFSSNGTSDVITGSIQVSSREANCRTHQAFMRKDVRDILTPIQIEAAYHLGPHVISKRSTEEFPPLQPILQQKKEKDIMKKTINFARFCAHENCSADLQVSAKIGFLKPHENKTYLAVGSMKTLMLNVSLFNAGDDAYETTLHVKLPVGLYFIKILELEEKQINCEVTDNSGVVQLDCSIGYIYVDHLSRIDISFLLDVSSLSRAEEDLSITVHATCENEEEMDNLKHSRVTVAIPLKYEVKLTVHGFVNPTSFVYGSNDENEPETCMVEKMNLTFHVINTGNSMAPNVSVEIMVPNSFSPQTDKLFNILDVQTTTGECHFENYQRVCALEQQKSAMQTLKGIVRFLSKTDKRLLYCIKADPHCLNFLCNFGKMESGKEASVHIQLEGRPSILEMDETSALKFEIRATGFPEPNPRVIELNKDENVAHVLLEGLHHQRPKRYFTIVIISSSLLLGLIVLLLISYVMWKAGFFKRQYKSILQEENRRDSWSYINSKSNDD

[8] = superoxide lowering in aged yeast cells, pilot screen, validation compound set (AID 2706;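 active = superoxide response below 65% of plate, a cut near 3 SD across the whole screen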;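 also: yeast exposed to compound for one week at 30 degrees C before staining; 100% = mean of all compound wells on the same plate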); settings: S. cerevisiae aging, superoxide DHE fluorescence; at 10 µM, stronger effect = lower value
[9] = molecular target: Beta-adrenergic receptor kinase 1 (Homo sapiens) (UniProt P25098); assay: GRK2 binders displacing RNA aptamer, biochemical, validation, human GRK2, bead flow cytometry (AID 488806;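 active = aptamer binding inhibition above 30%, about 3 SD of noise from non-fluorescent compounds; inactive = inhibition at or below 30%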); settings: bead-bound GRK2, FAM-aptamer displacement, at 10 µM, stronger effect = higher value
Beta-adrenergic receptor kinase 1 (Homo sapiens), sequence (P25098 whole entry, looked up): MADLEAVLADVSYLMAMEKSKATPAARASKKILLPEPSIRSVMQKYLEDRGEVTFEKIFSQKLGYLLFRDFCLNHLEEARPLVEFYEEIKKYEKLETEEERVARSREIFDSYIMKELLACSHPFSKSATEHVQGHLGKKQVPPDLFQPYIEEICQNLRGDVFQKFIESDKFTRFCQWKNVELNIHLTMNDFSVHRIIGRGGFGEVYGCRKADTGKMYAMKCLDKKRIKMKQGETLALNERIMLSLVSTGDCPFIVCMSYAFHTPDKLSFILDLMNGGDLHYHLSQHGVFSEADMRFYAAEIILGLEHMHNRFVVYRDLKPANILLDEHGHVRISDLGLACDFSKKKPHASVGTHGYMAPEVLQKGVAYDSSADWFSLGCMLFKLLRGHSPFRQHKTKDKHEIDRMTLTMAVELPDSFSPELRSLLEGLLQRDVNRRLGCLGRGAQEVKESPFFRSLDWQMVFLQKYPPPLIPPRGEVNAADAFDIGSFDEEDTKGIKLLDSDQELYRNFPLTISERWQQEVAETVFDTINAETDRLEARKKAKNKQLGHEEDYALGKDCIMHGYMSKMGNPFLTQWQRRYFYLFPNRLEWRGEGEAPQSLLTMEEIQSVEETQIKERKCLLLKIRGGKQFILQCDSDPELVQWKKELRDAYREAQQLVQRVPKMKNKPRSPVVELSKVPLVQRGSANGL

[10] = molecular target: AP-2 complex subunit beta (Homo sapiens) (UniProt P63010); assay: inhibitors of arrestin peptide binding to AP2, pilot screen, biochemical, validation set, GST-AP2 beads, flow cytometry (AID 504541;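 active = inhibition above 54%, about 3 SD of non-fluorescent compounds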;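 also: AP2 carries R879A mutation and is captured from E. coli lysate; bead-bound FITC arrestin peptide fluorescence measuring arrestin peptide binding to AP2; 0% = DMSO wells and 100% = excess unlabeled arrestin peptide control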); settings: FITC arrestin peptide, at 10 µM, stronger effect = higher value, AP2 beta2 appendage fragment, R879A mutant
AP-2 complex subunit beta (Homo sapiens), sequence (P63010 whole entry, looked up, the tested form may be a part, one chain of several): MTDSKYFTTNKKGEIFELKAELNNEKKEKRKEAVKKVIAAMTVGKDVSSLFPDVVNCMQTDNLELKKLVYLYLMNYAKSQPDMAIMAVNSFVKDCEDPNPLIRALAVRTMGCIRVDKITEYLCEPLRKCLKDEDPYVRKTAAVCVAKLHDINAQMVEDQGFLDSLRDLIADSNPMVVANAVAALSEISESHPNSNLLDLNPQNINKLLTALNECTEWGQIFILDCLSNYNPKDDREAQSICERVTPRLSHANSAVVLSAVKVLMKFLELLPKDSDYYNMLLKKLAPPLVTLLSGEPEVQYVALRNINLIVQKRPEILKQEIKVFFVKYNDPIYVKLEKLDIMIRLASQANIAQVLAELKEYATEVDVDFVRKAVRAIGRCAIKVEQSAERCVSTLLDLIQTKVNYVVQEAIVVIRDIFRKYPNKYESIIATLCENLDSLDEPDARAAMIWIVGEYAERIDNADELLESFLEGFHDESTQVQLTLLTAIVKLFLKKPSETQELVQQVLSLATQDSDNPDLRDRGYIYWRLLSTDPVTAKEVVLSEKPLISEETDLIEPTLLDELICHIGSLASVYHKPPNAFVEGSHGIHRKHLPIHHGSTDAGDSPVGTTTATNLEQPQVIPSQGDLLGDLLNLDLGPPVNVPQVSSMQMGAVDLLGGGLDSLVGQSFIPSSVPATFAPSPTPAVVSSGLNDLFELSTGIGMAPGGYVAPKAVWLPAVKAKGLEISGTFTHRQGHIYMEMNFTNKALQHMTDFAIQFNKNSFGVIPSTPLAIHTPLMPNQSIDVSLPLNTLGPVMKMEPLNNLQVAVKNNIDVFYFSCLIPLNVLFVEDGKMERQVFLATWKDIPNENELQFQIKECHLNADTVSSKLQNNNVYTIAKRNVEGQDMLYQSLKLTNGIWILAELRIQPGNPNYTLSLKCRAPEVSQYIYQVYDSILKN

[11] = yeast V-ATPase proton transport modulators, S. cerevisiae, pHLuorin, HTS validation (AID 504600; in the data active = response above about 15%;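 also: plate controls were DMSO for no effect and reference compound for full effect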); settings: S. cerevisiae pHLuorin cytosolic pH, at 10 µM, stronger effect = higher value
[12] = test system: anti-desmoglein-3 scFv antibody binding to human DSG3; assay: inhibitors of anti-DSG3 scFv binding to DSG3, pilot screen, biochemical, validation compound set, bead-based, flow cytometry (AID 588368;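 active = binding below the plate cutoff, the plate median minus 3 SD, with a reading above zero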;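 also: signal is the median channel fluorescence of bead-bound GFP antibody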); settings: Protein G beads, DSG3-Fc, scFv-GFP binding, at 10 µM, stronger effect = lower value
[13] = inhibitors of fungal efflux pumps CDR1, CDR2, MDR1, pilot screen, validation compound set, multiplex, phenotypic (AID 588506;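 active = efflux inhibition above 0.42, the validation set average plus 4 SD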;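 also: Nile Red retained in cells so higher fluorescence means more efflux inhibition; 0 = negative control wells and 1 = enniatin B 25 µM full block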); settings: S. cerevisiae pump-expressing triplex, Nile Red efflux flow cytometry; at 10 µM; stronger effect = higher value; the pumps come from Candida albicans
[14] = molecular target: ATP-binding cassette sub-family B member 6 (Homo sapiens) (UniProt Q9NP58); assay: ABCB6 transporter inhibitors, pilot screen, K562-ABCB6 cells, flow cytometry, validation set (AID 588550); settings: K562-ABCB6 porphyrin accumulation, 1 h, at 10 µM, stronger effect = higher value;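 also: 0% = DMSO wells and 100% = benzethonium chloride 70 µM positive control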
ATP-binding cassette sub-family B member 6 (Homo sapiens), sequence (Q9NP58 whole entry, looked up): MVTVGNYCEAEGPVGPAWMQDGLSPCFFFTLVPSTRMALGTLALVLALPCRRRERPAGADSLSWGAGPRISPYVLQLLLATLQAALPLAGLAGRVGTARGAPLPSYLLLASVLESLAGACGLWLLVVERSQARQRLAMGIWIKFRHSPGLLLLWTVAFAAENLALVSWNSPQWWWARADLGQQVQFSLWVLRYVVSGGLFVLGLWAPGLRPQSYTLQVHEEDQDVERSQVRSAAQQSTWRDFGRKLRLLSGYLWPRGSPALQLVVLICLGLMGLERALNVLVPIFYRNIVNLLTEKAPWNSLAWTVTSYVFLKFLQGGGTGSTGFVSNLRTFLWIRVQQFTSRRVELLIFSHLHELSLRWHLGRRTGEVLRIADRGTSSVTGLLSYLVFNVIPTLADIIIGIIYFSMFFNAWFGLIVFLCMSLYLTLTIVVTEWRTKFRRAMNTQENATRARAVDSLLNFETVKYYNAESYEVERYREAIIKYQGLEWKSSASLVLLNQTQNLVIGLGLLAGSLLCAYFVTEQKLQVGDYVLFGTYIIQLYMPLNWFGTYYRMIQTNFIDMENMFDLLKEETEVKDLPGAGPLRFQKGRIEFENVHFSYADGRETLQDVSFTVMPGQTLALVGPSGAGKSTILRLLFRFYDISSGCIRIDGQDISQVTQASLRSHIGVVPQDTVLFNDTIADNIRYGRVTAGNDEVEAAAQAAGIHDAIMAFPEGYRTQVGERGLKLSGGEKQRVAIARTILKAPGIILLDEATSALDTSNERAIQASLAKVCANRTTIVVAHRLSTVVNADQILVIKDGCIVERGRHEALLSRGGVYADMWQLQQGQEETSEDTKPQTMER

[15] = promoters of myeloid differentiation in arrested cells, primary screen, cell-based, GFP/MAC1 double positive, flow cytometry, validation set (AID 588685;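 active = differentiation response of at least 50%, scaled between solvent and reference control, from cells with both markers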;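 also: compound exposure lasts four days before antibody staining and flow analysis; 0% = DMSO wells and 100% = 5 µM fulvestrant positive control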); settings: ER-HoxA9 marrow cells, stronger effect = higher value, normalized: vehicle 0, fulvestrant 100
[16] = molecular target: Beta-2 adrenergic receptor (Homo sapiens) (UniProt P07550); assay: beta2AR agonists driving receptor internalization, pilot screen, cell-based, FAP fluorogen, flow cytometry, validation set (AID 504459;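 active = percent response above 42, roughly 3 SD of non-fluorescent test compounds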;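 also: agonist-driven loss of surface beta2AR via internalization measured by FAP dye flow cytometry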); settings: Am2.2-beta2AR cells, FAP surface receptor flow cytometry; at 10 µM; stronger effect = higher value
Beta-2 adrenergic receptor (Homo sapiens), sequence (P07550 whole entry, looked up): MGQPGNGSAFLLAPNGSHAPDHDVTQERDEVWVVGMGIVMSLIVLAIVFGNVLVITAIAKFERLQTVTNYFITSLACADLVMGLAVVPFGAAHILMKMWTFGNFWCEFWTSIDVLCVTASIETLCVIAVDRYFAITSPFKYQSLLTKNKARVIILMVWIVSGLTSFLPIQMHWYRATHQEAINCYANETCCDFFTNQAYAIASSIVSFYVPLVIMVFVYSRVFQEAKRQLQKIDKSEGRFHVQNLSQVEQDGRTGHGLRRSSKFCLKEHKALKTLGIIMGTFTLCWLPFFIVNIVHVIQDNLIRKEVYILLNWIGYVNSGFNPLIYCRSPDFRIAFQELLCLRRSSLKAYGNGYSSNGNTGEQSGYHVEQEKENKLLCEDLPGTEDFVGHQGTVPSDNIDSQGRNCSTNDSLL

| Compound | percent of DMSO control GFP [1] | GFP response vs DMSO [2] | percent response of DMSO control [3] | GFP response vs DMSO [4] | GFP response, % of DMSO [5] | double positive events [6] | vesicle binding response [6] | inhibition [7] | superoxide response (% of plate) [8] | aptamer binding inhibition [9] | inhibition [10] | response [11] | binding (% of control) [12] | efflux inhibition (fraction of control) [13] | inhibition [14] | differentiation response [15] | response [16] |
| --- | --- | --- | --- | --- | --- | --- | --- | --- | --- | --- | --- | --- | --- | --- | --- | --- | --- |
| CCCC1O[C@@H]2C[C@H]3[C@@H]4CCC5=CC(=O)C=C[C@]5(C)[C@H]4[C@@H](O)C[C@]3(C)[C@]2(C(=O)CO)O1 (some centres not stated) | 100% (inactive) | 108% (inactive) | 108% (inactive) | 100% (inactive) | 106% (inactive) | 58.8% | 217% (inactive) | 4.42% (inactive) | 103% (inactive) | 4% (inactive) | 42.5% (inactive) | -0.18% (inactive) | 104% (inactive) | 0.1 (inactive) | 0% (inactive) | 6.26% (inactive) | – |
| Cc1ccc2c(c1)C(O)(c1c(C)[nH]c3ccccc13)C(=O)N2 (configuration not stated) | 98.6% (inactive) | 97.9% (inactive) | 106% (inactive) | 96.4% (inactive) | 90.1% (inactive) | 57.8% | 259% (inactive) | -4.9% (inactive) | 98.1% (inactive) | -1% (inactive) | -11.2% (inactive) | -5.66% (inactive) | 102% (inactive) | 0.1 (inactive) | 5% (inactive) | -34.1% (inactive) | – |
| CN(C)CCOC(C)(c1ccccc1)c1ccccn1 (configuration not stated) | 100% (inactive) | 104% (inactive) | 93.1% (inactive) | 83.5% (inactive) | 93.7% (inactive) | 63.3% | 129% (inactive) | -1.49% (inactive) | – | 2% (inactive) | 13.9% (inactive) | -1.19% (inactive) | 106% (inactive) | 0.74 (active) | 6% (inactive) | 13.9% (inactive) | 2.25% (inactive) |
| Oc1c(Cl)cc(Cl)c(Cl)c1Cc1c(O)c(Cl)cc(Cl)c1Cl | 107% (inactive) | 113% (inactive) | 108% (inactive) | 96.8% (inactive) | 93.1% (inactive) | 51.2% | 24.1% (active) | 7.43% (inactive) | 79.3% (inactive) | -1% (inactive) | – | 0.14% (inactive) | 105% (inactive) | 0.19 (inactive) | 8% (inactive) | 0.82% (inactive) | – |
| Cc1cnc(C(=O)NCCc2ccc(S(=O)(=O)NC(=O)NC3CCCCC3)cc2)cn1 | 93.9% (inactive) | 93.8% (inactive) | 110% (inactive) | 92.3% (inactive) | 92.2% (inactive) | 65% | 230% (inactive) | -9.57% (inactive) | 95.2% (inactive) | 2% (inactive) | -11.4% (inactive) | -3.18% (inactive) | 104% (inactive) | -0.12 (inactive) | 4% (inactive) | -3.43% (inactive) | – |
| CCCC(=O)Nc1ccc(OCC(O)CNC(C)C)c(C(C)=O)c1 (configuration not stated) | 99% (inactive) | 101% (inactive) | 100% (inactive) | 106% (inactive) | 99.2% (inactive) | 59.8% | 2400% (inactive) | -24.6% (inactive) | 106% (inactive) | -5% (inactive) | – | -0.74% (inactive) | 200% (inactive) | -0.57 (inactive) | -3% (inactive) | 11.1% (inactive) | – |
| Cc1ccc(CSCC(=O)NCCCN2CCOCC2)cc1 | 100% (inactive) | 96.2% (inactive) | 95.4% (inactive) | 92.7% (inactive) | 96.4% (inactive) | 67.8% | 243% (inactive) | -4.6% (inactive) | – | -4% (inactive) | -6.22% (inactive) | 1.78% (inactive) | 104% (inactive) | 0.33 (inactive) | -6% (inactive) | 3.18% (inactive) | -1.57% (inactive) |
| O=C(Nc1ccc(Oc2c(F)c(F)c(F)c(F)c2F)cc1)OC1CCN2Cc3ccccc3N=C12 (configuration not stated) | 107% (inactive) | 105% (inactive) | 97.9% (inactive) | 98.4% (inactive) | 96.4% (inactive) | 53.8% | 123% (inactive) | -184% (inactive) | 85.7% (inactive) | 0% (inactive) | – | -2.8% (inactive) | 98.8% (inactive) | 1.47 (active) | 1% (inactive) | 70.8% (active) | – |
| CC(C)[N+](C)(CCOC(=O)C1c2ccccc2Oc2ccccc21)C(C)C | 99.6% (inactive) | 101% (inactive) | 109% (inactive) | 85.3% (inactive) | 101% (inactive) | 56% | 192% (inactive) | 1.62% (inactive) | 81.9% (inactive) | 0% (inactive) | -3.24% (inactive) | 9.45% (inactive) | 97.3% (inactive) | -0.09 (inactive) | 7% (inactive) | 1.41% (inactive) | – |
| CCc1cc2c(=O)c(-c3ccc(F)cc3)c(C)oc2cc1OCC(=O)O | 107% (inactive) | 98.3% (inactive) | 104% (inactive) | 88.1% (inactive) | 100% (inactive) | 70.6% | 168% (inactive) | 6.81% (inactive) | – | -3% (inactive) | -6.22% (inactive) | 0.76% (inactive) | 104% (inactive) | 0.43 (active) | -6% (inactive) | 30.5% (inactive) | -3.44% (inactive) |
